# Measured values reported in PubChem BioAssay (NCI).
# This is part of a sample that, as a whole, favours compounds with a hit. Of some 79,000 tested, about 15% had one in any assay. Active and inactive are the calls of the source. Cut-off read from the data, not from the text of the source: active = growth inhibition above about 70%; inactive = the rest.
# Assay: NCI Yeast Anticancer Drug Screen. Data for the mlh1 rad18 strain (AID 175)
# Conditions: S. cerevisiae mlh1 rad18 strain growth inhibition; at 50.0 µM (retest, dose inferred, filed as 5.0); stronger effect = higher value
# Method in brief: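 A repair-deficient yeast strain is exposed to test compound, and growth is scored relative to vehicle-treated controls.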
row,Compound,growth inhibition
1,N#Cc1c(SCc2ccc(Cl)cc2)nsc1Nc1ccc(Cl)cc1,93% (active)
2,CC(CO)(Nc1ccc([N+](=O)[O-])cc1[N+](=O)[O-])C(=O)O (stereo not drawn),99% (active)
3,O=[N+]([O-])/C(C(Cl)=C(Cl)Cl)=C(/Nc1ccccc1)Sc1ccccc1,99% (active)
4,CC(SCc1ccccc1)C(=O)O (stereo not drawn),44% (inactive)
5,O=C1C2(Cl)C(Cl)=C(Cl)C1(Cl)C1(Cl)C(Cl)=C(Cl)C(=O)C21Cl (stereo not drawn),90% (active)
6,O=C(CNC(=O)c1ccccc1)Oc1c(Cl)c(Cl)c(Cl)c(Cl)c1Cl,90% (active)
7,CN(C)c1nc(NNS(=O)(=O)c2ccc(N)cc2)nc(N(C)C)n1,0% (inactive)
8,CC1(C(Cl)(Cl)Cl)C=CC(O)(C#CC2(O)C=CC(C)(C(Cl)(Cl)Cl)C=C2)C=C1 (stereo not drawn),98% (active)
9,COCCN1C(=O)C2c3[nH]c4ccccc4c3C3CCC(C(C)(C)C)CC3C2C1=O (stereo not drawn),98% (active)
10,Cc1nc(N)sc1N=Nc1cccc(Cl)c1Cl,79% (active)
11,ClC1=C(Cl)C2c3ccccc3C1c1ccccc12,97% (active)
12,C=C/C=C/CC=C,-90% (inactive)
13,C/C(=N\NC(=S)NCc1ccccc1)c1nccnc1C,98% (active)
14,COC(=O)c1cc(OC)c(OC)c(OC)c1,48% (inactive)
15,Nc1nc2c(ccc3ccccc32)s1,72% (active)
16,N=C(N)c1ccc(N=Nc2cc(/C=C/c3ccccc3)ccc2O)cc1,98% (active)
17,O=C1NC(=O)N(c2ccc([N+](=O)[O-])cc2)C1=O,7% (inactive)
18,O=C(Nc1cc(Cl)cc(Cl)c1)OCCCl,93% (active)
